# From PubChem BioAssay (NCI)
# The panel holds about 83,000 compounds, 20% with a hit somewhere; the sample as a whole holds those more often.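 48-hour exposure, single concentration, 96-well plates; percent growth endpoint where 0 means no net growth. Active: below 10.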 A number with no mark means an inactive call. Activity calls are given as the source filed them.
# Columns and labels:
# Experiment in all cases: NCI-60 one-dose screen, 48 h (100 = growth as untreated, 0 = no growth, -100 = all killed)
# Conditions in all cases: 10 µM unless noted
# [1] = tested on: NCI-H23 lung
# [2] = tested on: NCI-H226 lung
# [3] = tested on: NCI-H322M lung
# [4] = tested on: HOP-62 NSCLC
# [5] = tested on: NCI-H460 lung
# [6] = tested on: HOP-92 NSCLC
# [7] = tested on: NCI-H522 lung
# [8] = tested on: A549/ATCC NSCLC
# [9] = tested on: 786-0 renal
# [10] = tested on: COLO 205 colon
Compound,growth [1],growth [2],growth [3],growth [4],growth [5],growth [6],growth [7],growth [8],growth [9],growth [10]
O=C(O)c1cn(C2CC2)c2cc(N3CCN(Cc4ccc5ccccc5c4O)CC3)c(F)cc2c1=O,26.4%,9.01% (active),23.4%,-31% (active),6.73% (active),-6.42% (active),24.8%,-23.4% (active),38.3%,33.4%
CCN(CC)S(=O)(=O)c1ccc(S(=O)(=O)N2CCC[C@@H](C(=O)N3CCN(c4nc(C(C)C)no4)CC3)C2)cc1,50%,82.1%,88.7%,66.8%,70.8%,77.1%,60.2%,67.1%,89.6%,102%
O=S(=O)(Nc1cc(F)cc(Cl)c1)c1ccc(-c2cnc(C3CC3)o2)cc1,44%,43%,44.5%,40.5%,20.7%,26.7%,1.55% (active),47.3%,30.7%,24.3%
c1ccc(-c2oc(-c3ccccc3)c(CN3CCCCC3)c2CN2CCCCC2)cc1,26%,47.5%,52.9%,54.2%,24.8%,4.02% (active),2.64% (active),56.2%,38.7%,6.83% (active)
CC(C)=CCC[C@](C)(O)[C@H]1CC[C@]2(C)[C@@H]1CC[C@@H]1[C@@]3(C)C/C(=C/c4ccco4)C(=O)C(C)(C)[C@@H]3CC[C@]12C,101%,103%,103%,102%,106%,98.2%,102%,107%,99.6%,110%
Cc1sc2nc(NCCc3c[nH]c4ccc(Cl)cc34)[nH]c(=O)c2c1C,61.6%,70.6%,61.2%,34.7%,18.6%,46%,-23.9% (active),0.107% (active),56.5%,22.3%
O=C(O)c1cn(C2CC2)c2cc(N3CCN(C(=O)N(c4ccccc4)c4nc(-c5ccccc5)cs4)CC3)c(F)cc2c1=O,-3.61% (active),4.84% (active),2.44% (active),-1.15% (active),2.93% (active),-25% (active),-25% (active),9.6% (active),4.01% (active),-20.6% (active)
O=C(c1ccncc1)N1N=C(c2ccc(Cl)cc2)C[C@H]1c1cn(-c2ccccc2)nc1-c1ccccc1,91.5%,89.9%,92.7%,92.8%,88.2%,67%,96.1%,81.7%,97.9%,119%
Cc1ccc(-c2nc(N3CCCNCC3)c3oc(-c4ccc(C)cc4)nc3n2)cc1,91.1%,101%,16.5%,71.8%,-37.5% (active),60.9%,65%,-62.3% (active),-96.2% (active),-71.6% (active)
COc1ccc(C2=C(Br)C(=O)c3nc(C)ccc3C2=O)cc1,88.1%,83%,88.4%,86.8%,95.7%,78%,24%,98%,103%,0.376% (active)
Cc1c(O)cc(-c2cnc(Nc3ccccc3)s2)c(O)c1C,87.1%,98.6%,96.6%,97.4%,99.3%,-64.4% (active),83.4%,93.1%,107%,107%
